Screening data (PubChem BioAssay)
Sm TGR block: S. mansoni TGR enzyme inhibition | purified TGR, DTNB reduction, TNB absorbance 405 nm | 3% of 360,000 active | Q962Y6 | AID 485364 | Potency, µM (top dose mostly 114 µM), for the others: at the top dose activity change, negative = inhibition, usual class: inhibitors; note: nearly all actives have a fitted effect of over 60% in size
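Kinetic colorimetric format: TGR-catalysed, NADPH-driven DTNB reduction monitored via TNB absorbance. Enzyme dispensed at 20 nM; compound exposure 15 min at room temperature before reaction start.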
LmPK inh: LmPK (Leishmania mexicana) enzyme inhibition. Q27686. purified LmPK, Kinase-Glo ATP luminescence, 1 h. Potency, µM (series often up to 57.5 µM), for inactives: at the highest dose activity change, negative = inhibition, usual class: inhibitors. 0.37% of 290,000 active. AID 1721
Target sequence (Q27686 whole entry, looked up): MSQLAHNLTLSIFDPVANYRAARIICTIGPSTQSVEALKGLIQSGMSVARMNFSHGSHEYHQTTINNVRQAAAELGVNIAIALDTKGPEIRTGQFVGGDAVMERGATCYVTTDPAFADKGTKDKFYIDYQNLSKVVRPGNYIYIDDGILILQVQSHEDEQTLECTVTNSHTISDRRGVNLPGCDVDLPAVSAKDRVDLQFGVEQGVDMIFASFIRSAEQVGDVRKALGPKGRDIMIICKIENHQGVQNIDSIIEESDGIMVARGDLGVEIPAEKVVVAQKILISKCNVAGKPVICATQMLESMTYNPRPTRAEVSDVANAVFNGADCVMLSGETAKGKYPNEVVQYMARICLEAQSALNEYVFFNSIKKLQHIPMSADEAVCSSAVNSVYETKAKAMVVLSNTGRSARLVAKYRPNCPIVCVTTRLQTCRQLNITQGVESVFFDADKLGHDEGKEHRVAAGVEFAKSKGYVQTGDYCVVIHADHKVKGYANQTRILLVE
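Purified LmPK (0.1 nM) with 0.5 mM PEP and 0.1 mM ADP in imidazole buffer pH 7.2 with MgCl2/KCl, 1 h at room temperature. ATP formed was read by luciferase luminescence and normalized to no-enzyme and uninhibited controls.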
Tb PYK inh: T. brucei pyruvate kinase inhibition; Q57TT1; TbPYK enzyme, Kinase-Glo Plus ATP luminescence, 45 min; Potency, µM (series often up to 76.8 µM), for inactives: at the top dose activity, negative = inhibition, hits mostly inhibitors; 0.12% of 410,000 active; AID 624173; note: nearly all actives have a fitted effect of over 50% in size
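Luminescence from Kinase-Glo Plus, added after a 45-minute room-temperature reaction, served as the end-point read-out. The enzyme and substrate were preincubated with compound before ADP (130 uM final) initiated turnover. Concentration-effect curves came from normalized qHTS data.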
RE007 growth inh: less growth of the S. pombe RE007 Vpr strain. S. pombe RE007 Vpr strain, BacTiter-Glo ATP luminescence, 24 h. Potency, µM (series often up to 92.2 µM), inactives show top-dose activity change, negative = less growth, hits mostly inhibitors. 0.21% of 360,000 active. AID 651644; active = well fitted falling curve with a large enough effect; inconclusive = small, poorly fitted or top-dose-only effect; inactive = no such curve, though single readings can be large or run the other way; note: nearly all actives have a fitted effect of over 50% in size
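Fission yeast RE007 carrying one integrated HIV-1 vpr copy, seeded at OD 0.01 in PMG+AL medium with 23 nL pinned compound. Grown 24 h at 30 degrees; viability read by BacTiter-Glo luminescence after 5 min.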
Active calls of the source: *; u = inconclusive; x = no result given; [ ] = remark or other dose. An excerpt weighted towards active compounds, which were near 3% of everything screened. Unless noted, calls come from the whole dose curve; as a rule, active = well fitted curve in the direction sought with a large enough effect; inconclusive = small, poorly fitted or top-dose-only effect, or another doubt; inactive = no such curve, though single readings can be large; an effect the other way counts as inactive or inconclusive. % is set by controls: 0 for no effect and ±100 for the full control effect; potency is the fitted concentration of half-maximal effect.

SMILES	Sm TGR block	LmPK inh	Tb PYK inh	RE007 growth inh
O=C1c2cc(S(=O)(=O)NCCO)ccc2-c2ccc(S(=O)(=O)NCCO)cc21	6.7%	0.2%	-4.9%	-11.8%
CC(=O)OCC1=C(C(=O)O)N2C(=O)C(NC(=O)COc3ccc(F)cc3)C2SC1 (configuration not stated)	14.1µM*	x	-2.1%	11.6%
CCCC1=[N+](CC)CCn2c(C)ccc21	-9.7%	-1.4%	-4.5%	5.8%
O=C1CC(c2ccco2)Sc2nc3ccccc3n21 (configuration not stated)	50.1µM*	-11.2%	-13.3%	u
COc1cc2cc(CCCOC(=O)c3ccc4c(c3)OCO4)oc(=O)c2cc1OC	50.1µM*	x	-2.1%	-15.7%
Cn1nnnc1Sc1ncnc2scc(-c3ccccc3C(F)(F)F)c12	3.98µM*	x	u	x
CCN1C(=O)/C(=C/C=C2\C=CN(CC)c3ccccc32)SC1=S	u	17.8µM*	u	-2.9%
C#CCOCCOCCOCCNc1nc(N2CCN(C(=O)CCCCCCCCCCNC(=O)[C@H]([C@@H](C)CC)n3cc(CCCCN=C(N)N)nn3)CC2)nc(N2CCN(C(=O)CCCCCCCCCCNC(=O)[C@H](CO)n3cc(CCCCCN)nn3)CC2)n1	44.7µM*	x	-0.2%	2.5%
Cc1ccc(-c2ccc(CCC(=O)O)n2NC(N)=S)cc1	-21.4%	0.9%	u	0.6%
COc1ccccc1-n1c(CCC(=O)O)ccc1-c1ccccc1	28.2µM*	-0.1%	3.5%	-0.7%
C#Cc1ccc([C@H]2C=C(C(=O)NCc3ccccc3)O[C@@H](OCC)[C@@H]2CCCO)cc1	0.2%	8.2%	-1.9%	13.0%
O=C(O)CCc1ccc(-c2ccccc2)n1-c1ccc(C(=O)O)cc1	17.8µM*	5.6%	-9.5%	-12.3%
O=C(CCS(=O)(=O)Cc1ccccc1)N1CCN(c2ccccc2)CC1	-2.2%	1.6%	1.0%	-10.6%
NC(=O)[C@H]1O[C@@H](O)[C@H](O)[C@@H](O)[C@@H]1O	x	x	-5.5%	x
Cn1c(Nc2ccc(Cl)cc2)cc(=O)n(C)c1=O	20µM*	4.2%	-3.8%	2.2%
O=C(Nc1ccc(C(=O)N2CCC(N3CCCC3)CC2)cc1)c1ccc(Br)o1	25.1µM*	x	-0.7%	-14.6%
O=C(c1cc2ccccc2cc1O)N1CCCC(C(F)(F)F)C1 (configuration not stated)	28.2µM*	-7.4%	3.0%	1.0%
COc1ccc(C(=O)NCCNc2ccccc2[N+](=O)[O-])cc1	x	-13.2%	0.4%	0.4%
Cc1ccc(CNC(=O)C2CCN(c3nn4cc(-c5ccc(F)cc5)nc4s3)CC2)cc1	0.6%	x	-4.2%[15.4 µM]	x
CCn1c(O)c(/C=C/C=C/C=Nc2ccccc2)sc1=S	x	-9.4%	-5.2%	-12.1%
O=[N+]([O-])c1nccn1CCCCCCCCCCCN1CCOCC1	x	x	0.2%	-17.1%
COc1cccc(NC(=O)NC2(C(F)(F)F)Oc3ccccc3O2)c1	39.8µM*	1.3%	-4.2%	-5.2%
CCCN(CCC)C(=O)c1cc([N+](=O)[O-])cc2c1-c1ccc([N+](=O)[O-])cc1C2=C(C#N)C#N	5.01µM*	1.4%	-5.7%	1.2%
COc1ccc(-n2c(CCC(=O)O)ccc2-c2ccccc2)c(OC)c1	8.91µM*	x	-1.5%	x
COc1cc(/C=N/Nc2ccccc2C(F)(F)F)ccc1O	39.8µM*	-0.4%	-15.1%	7.4%
SMILES	Sm TGR block	LmPK inh	Tb PYK inh	RE007 growth inh
Cc1cccc2sc(N(Cc3cccnc3)C(=O)COc3ccccc3)nc12	4.4%	x	-0.7%	x
COc1ccc(/C=C2\N=C(C)OC2=O)cc1OC(C)=O	u	1.7%	-2.4%	7.4%
COC(=O)c1c(NC(=O)c2cc(=O)c3cc(C)cc(C)c3o2)sc2c1CCC2	5.0%	x	-2.0%	x
CCc1nnc(NS(=O)(=O)c2ccc(NC(=S)NC(=O)c3cccnc3)cc2)s1	17.8µM*	-1.6%	-3.8%	5.5%
CNC(=O)c1c(C)[nH]c(=S)c(C#N)c1-c1ccco1	31.6µM*	29.0%	7.94µM*	19.7%
Cc1cc(C)cc(NC(=O)CSc2nnc(COc3ccccc3Cl)o2)c1	11.0%	x	1.9%	x
